# Measurements published in PubChem BioAssay (NCI).
# The panel holds about 83,000 compounds, 20% with a hit somewhere; the sample as a whole holds those more often.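 In brief: 96-well plates, 48 h treatment, single concentration, percent growth endpoint.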 Unmarked numbers belong to inactive results. Activity calls are given as the source filed them. How the source made its calls: active means growth percent below 10; inactive means the rest.
# Tests used:
# Experiment in all cases: NCI-60 one-dose screen, 48 h (100 = growth as untreated, 0 = no growth, -100 = all killed)
# Conditions in all cases: 10 µM unless noted
# DU-145 prostate = system: DU-145 prostate
# K-562 leukemia = system: K-562 leukemia
# MALME-3M melanoma = system: MALME-3M melanoma
# MDA-MB-231 breast = system: MDA-MB-231 breast
# RXF 393 renal = system: RXF 393 renal
# SF-268 CNS = system: SF-268 CNS
# SF-295 CNS = system: SF-295 CNS
# SF-539 CNS = system: SF-539 CNS
# UACC-257 melanoma = system: UACC-257 melanoma
# M14 melanoma = system: M14 melanoma
# HCT-15 colon = system: HCT-15 colon
# HT29 colon = system: HT29 colon
# SNB-75 CNS = system: SNB-75 CNS
# SNB-19 CNS = system: SNB-19 CNS
# U251 CNS = system: U251 CNS
# PC-3 prostate = system: PC-3 prostate
# SK-MEL-5 melanoma = system: SK-MEL-5 melanoma
# UACC-62 melanoma = system: UACC-62 melanoma
# LOX IMVI melanoma = system: LOX IMVI melanoma
# SK-MEL-28 melanoma = system: SK-MEL-28 melanoma
Structure (SMILES),growth (DU-145 prostate),growth (K-562 leukemia),growth (MALME-3M melanoma),growth (MDA-MB-231 breast),growth (RXF 393 renal),growth (SF-268 CNS),growth (SF-295 CNS),growth (SF-539 CNS),growth (UACC-257 melanoma),growth (M14 melanoma),growth (HCT-15 colon),growth (HT29 colon),growth (SNB-75 CNS),growth (SNB-19 CNS),growth (U251 CNS),growth (PC-3 prostate),growth (SK-MEL-5 melanoma),growth (UACC-62 melanoma),growth (LOX IMVI melanoma),growth (SK-MEL-28 melanoma)
Nc1nc(-c2cc3c(cc2Cl)NC(=O)/C3=C/c2ccccc2)cs1,51.6%,3.89% (active),97.1%,37.3%,63.3%,52.1%,70%,81.5%,80.1%,60.6%,35.5%,35.8%,64.8%,59.7%,40.3%,46.4%,24.7%,43%,3.66% (active),76.1%
Cc1ccccc1C[P+](c1ccccc1)(c1ccccc1)c1ccccc1,32.4%,22.4%,5.05% (active),46.3%,50.4%,16.7%,25.2%,33.6%,-1.88% (active),29.2%,107%,10.5%,9.33% (active),28.7%,16.4%,14.5%,-23.2% (active),18.8%,14.7%,27.2%
CCOC(=O)c1cnc2c(OC)ccc(OC)c2c1Cl,118%,116%,98.3%,128%,115%,98.9%,110%,104%,101%,106%,107%,117%,82.7%,114%,109%,93.6%,107%,109%,91.1%,120%
COc1ccccc1NC(=O)COc1ccc(/C=C2/Oc3cc4occc4c(OC)c3C2=O)cc1OC,114%,99.4%,115%,99.8%,103%,103%,103%,101%,100%,106%,104%,113%,114%,105%,102%,92.2%,86.3%,91.6%,98.8%,111%
CCn1cc(C(=O)O)c(=O)c2cc(F)c(N3CCN(CC(=O)Nc4ccc(C(C)=O)cc4)CC3)cc21,111%,94.6%,105%,100%,102%,102%,103%,98%,93.1%,102%,104%,100%,87.3%,99%,99.6%,96.4%,100%,95.9%,96.1%,105%
Cc1nc(-c2ccc(Cl)cc2)ccc1NC(=O)Nc1cccc(C(F)(F)F)c1,97.6%,80.6%,126%,115%,104%,98.4%,98.4%,94.1%,98.9%,101%,82.1%,75.7%,92.8%,108%,76.7%,80.5%,95.3%,95.6%,92.9%,110%
CCc1ccc(C2=C/C(=C/c3ccc(Cl)cc3)C(=O)N2CCc2ccc(S(N)(=O)=O)cc2)cc1,43.8%,11%,41.5%,43.8%,7.12% (active),45.6%,25.9%,56.1%,39.4%,30.6%,17.7%,6.46% (active),52.5%,54.6%,25.1%,11.5%,41.4%,31.2%,24.3%,38.2%
CCCCCCCC(=O)SCC/C=C/[C@@H]1CC(=O)NCc2nc(cs2)C2=N[C@@](C)(CS2)C(=O)N[C@@H](C(C)C)C(=O)N1,10.9%,6.8% (active),10.8%,11.4%,-52.8% (active),18%,2.96% (active),25%,-19.6% (active),15.5%,61%,-22.4% (active),35.8%,20.8%,-33.5% (active),19.6%,-21.3% (active),-25% (active),-91.8% (active),25.3%
CCN(CC)CCNCC(O)Cc1ccc(OC)cc1 (stereo not given),110%,105%,113%,105%,103%,107%,104%,106%,86.1%,104%,112%,77.4%,110%,98.9%,94.5%,76.2%,99.9%,93.9%,103%,116%
CN(C)CCS(=O)(=O)Nc1cc(-c2ccc3ncnc(Nc4ccc(F)c(Cl)c4)c3c2)cnc1Cl,-3.31% (active),9.31% (active),-23.2% (active),-26.8% (active),-47.2% (active),-20.9% (active),10.1%,-22.2% (active),-0.224% (active),4.73% (active),-2.7% (active),2.45% (active),9.33% (active),41.6%,-40.6% (active),6.17% (active),-71.9% (active),-2.94% (active),-58.5% (active),-31.6% (active)
COc1cc(-c2nc3sc(C)cn3c2/C=C2\C(=O)Nc3ccccc32)c(Br)c(OC)c1OC,46.9%,9.97% (active),26.3%,79.4%,13.4%,54.1%,21.8%,11.8%,79.4%,22.2%,52.9%,9.62% (active),18.2%,40.4%,52.1%,26.5%,10.4%,52.8%,41.3%,69.5%
CNCCCOc1c(Br)cc(CCNC(=O)/C(Cc2cc(Br)c(OC)c(Br)c2)=N/O)cc1Br,-5.03% (active),-51.2% (active),-78% (active),-69.8% (active),-5.85% (active),4.43% (active),-65.5% (active),-73.9% (active),-45.3% (active),-76.7% (active),-58.3% (active),-48.2% (active),8.28% (active),-23% (active),-84% (active),-40.4% (active),-90.2% (active),-47% (active),-80.1% (active),-64.2% (active)
Cc1c(NC(=O)c2sc3nc4c(cc3c2N)CN(Cc2ccccc2)CC4)cccc1C(F)(F)F,54.9%,8.08% (active),63.8%,73.8%,67.2%,65.6%,41.5%,65%,52.2%,31.2%,29.3%,12.2%,45.8%,50.5%,38.2%,56%,41.9%,37.2%,42.3%,74%
COc1cc(NC(C)CCCN2C(=O)c3ccccc3C2=O)c2nc(C)ccc2c1OC (stereo not given),103%,66.5%,104%,78.3%,96.4%,104%,93.5%,99.4%,102%,99.9%,89.8%,98.4%,82.6%,99.7%,94.2%,81.1%,88.5%,74.9%,85.7%,97.4%
